Test [1] can be described thus: ATG_DR4_LXR_CIS: Attagene CIS-FACTORIAL HepG2 Assay for human Liver X Receptor (LXR), DR4 submotif (AID 2282929). The note with it: HepG2 Attagene DR4 cis-reporter, mRNA transcription; AC50: actives raise or lower the signal unless noted; outcome: actives raise or lower the signal unless noted. In outline:
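HepG2 cells transiently transfected with cis-promoter-driven multiplexed reporter units (DR4 element) were dosed for 24 h. Reporter mRNA was quantified by RT-PCR, fluorescent primer extension, HpaI digestion and capillary electrophoresis; bidirectional fitting versus DMSO baseline.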

Test [2] addresses Aryl hydrocarbon receptor (Homo sapiens) (UniProt P35869). The experiment in a line: ATG_Ahr_CIS: Attagene CIS-FACTORIAL HepG2 Assay for human Aryl Hydrocarbon Receptor (Ahr) (AID 2282930). The note with it: HepG2 AhR cis-factorial reporter transcription; actives raise or lower the signal. The procedure, abridged: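 HepG2 cells transiently transfected with cis-element-driven multiplexed reporter transcription units; endogenous transcription factor activity measured as reporter mRNA 24 h after dosing. RT-PCR, 6-FAM labelling, HpaI digestion, capillary electrophoresis; bidirectional fitting versus DMSO baseline.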

Test [3] is described as follows: ATG_AP_1_CIS: Attagene CIS-FACTORIAL HepG2 Assay for human Activator Protein 1 (AP-1) (AID 2282931). The note with it: HepG2 Attagene cis-factorial AP-1 reporter mRNA; actives raise or lower the signal. The procedure, abridged:
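HepG2 cells transiently transfected with cis-element-driven multiplex reporter units; 24 h compound exposure. Reporter mRNA quantified by RT-PCR, FAM-labelled fragments resolved by capillary electrophoresis; bidirectional fit versus DMSO baseline.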

The nature of test [4]: ATG_AP_2_CIS: Attagene CIS-FACTORIAL HepG2 Assay for human Activator Protein 2 (AP-2) (AID 2282932). The note with it: HepG2 AP-2 cis-reporter, Attagene transcription factor profiling; AC50: actives raise or lower the signal unless noted; outcome: actives raise or lower the signal unless noted. In outline:
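Cells (HepG2) transfected with promoter-driven reporter constructs, treated 24 h. Total RNA reverse-transcribed, reporter cDNA PCR-amplified, FAM-labelled by primer extension, digested, resolved by capillary electrophoresis. Activity fitted both directions versus DMSO.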

Test [5] in a line: ATG_BRE_CIS: Attagene CIS-FACTORIAL HepG2 Assay for human Bone Morphogenetic Protein (BMP) Response Element (BRE) (AID 2282933). The note with it: HepG2 BMP response element reporter, Attagene transcription factor profiling; actives raise or lower the signal. In outline: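 Fluorescence-labelled reporter cDNA fragments, separated by capillary electrophoresis, gave the signal for this component of a 52-readout multiplex. HepG2 cells were transfected, exposed to chemicals for 24 h, and compared with DMSO using bidirectional fitting.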

The target of test [6] is Retinoic acid receptor alpha (Homo sapiens) (UniProt P10276). In words: ATG_DR5_RAR_CIS: Attagene CIS-FACTORIAL HepG2 Assay for human Retinoic Acid Receptor Alpha (RARE), DR5 submotif (AID 2282934). The note with it: HepG2 Attagene cis-factorial RARE DR5 reporter, mRNA; actives raise or lower the signal. The procedure, abridged:
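HepG2 cells transiently transfected with multiplexed reporter units under cis (DR5 RARE) promoters, so endogenous transcription factor activity is measured. After 24 h compound exposure, reporter mRNA is quantified by RT-PCR with fluorescent labelling and capillary electrophoresis; bidirectional fitting versus DMSO.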

Test [7] deals with Transcription factor E2F1 (Homo sapiens) (UniProt Q01094). The experiment in a line: ATG_E2F_CIS: Attagene CIS-FACTORIAL HepG2 Assay for human E2F Transcription Factor 1 (AID 2282935). The note with it: HepG2 Attagene cis-reporter, E2F reporter RNA transcripts; actives raise or lower the signal. In outline:
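First, HepG2 cells were transfected with reporter transcription units. Next, they were dosed for 24 h. Then RNA was isolated, converted to cDNA, PCR-amplified, FAM-labeled, HpaI-digested and analyzed by capillary electrophoresis.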

Test [8] in a line: ATG_E_Box_CIS: Attagene CIS-FACTORIAL HepG2 Assay for human Enhancer Box (E-box) (AID 2282936). The note with it: HepG2 E-box cis-reporter transcription, actives raise or lower the signal. In outline: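 Endogenous transcription factor activity was sensed in human HepG2 liver cells through transfected cis-promoter reporter units. After 24 h of dosing, total RNA was reverse-transcribed and reporter cDNA resolved by capillary electrophoresis.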

A short description of test [9]: ATG_M_61_CIS: Attagene CIS-FACTORIAL HepG2 Assay for M61 Transcription Factor (Internal Marker) (AID 2282937). The note with it: HepG2 Attagene CIS-FACTORIAL M61 internal marker reporter; actives raise or lower the signal. The procedure, abridged: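 HepG2 cells transiently transfected with cis-element-driven multiple reporter transcription units, dosed for 24 h. Reporter mRNA measured by RT-PCR, 6-FAM primer-extension labelling, HpaI digestion and capillary electrophoresis; bidirectional fit versus DMSO baseline.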

Test [10] is described as follows: ATG_EGR_CIS: Attagene CIS-FACTORIAL HepG2 Assay for human Early Growth Response 1 (EGR1) (AID 2282938). The note with it: HepG2 Attagene CIS-FACTORIAL EGR reporter mRNA; actives raise or lower the signal. The procedure, abridged: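 HepG2 cells transiently transfected with cis-promoter-driven multiplexed reporter transcription units; reporter mRNA measured 24 h after compound dosing by RT-PCR, 6-FAM primer extension, HpaI digestion and capillary electrophoresis. Bidirectional fit versus DMSO baseline.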

Test [11] in a line: ATG_M_19_CIS: Attagene CIS-FACTORIAL HepG2 Assay for M19 Transcription Factor (Internal Marker) (AID 2282939). The note with it: HepG2 Attagene CIS-FACTORIAL M19 internal marker reporter; actives raise or lower the signal. The procedure, abridged: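 HepG2, MRTU transient transfection, 24 h dosing. Total RNA → RT-PCR → 6-FAM primer extension → HpaI digest → CE fluorescence. Bidirectional curve fit, DMSO negative control.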

The nature of test [12]: ATG_ERE_CIS: Attagene CIS-FACTORIAL HepG2 Assay for Estrogen Response Element (ERE) (AID 2282940). The note with it: HepG2 ERE cis-reporter, Attagene RNA transcript; actives raise or lower the signal. In outline:
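After a 24 h chemical treatment, RNA from reporter-transfected HepG2 cells is reverse-transcribed, PCR-amplified and fluorescently labelled. Fragments separated by capillary electrophoresis give reporter signal; DMSO serves as negative control.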

Test [13] is described as follows: ATG_Ets_CIS: Attagene CIS-FACTORIAL HepG2 Assay for human Erythroblast Transformation Specific (ETS) (AID 2282941). The note with it: HepG2 ETS cis-reporter transcription; AC50: actives raise or lower the signal unless noted; outcome: actives raise or lower the signal unless noted. In outline: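 RT-PCR/capillary electrophoresis fluorescence read-out of reporter mRNA; HepG2 transient multi-reporter transfection; 24 h compound exposure; gain or loss of signal fitted bidirectionally relative to DMSO.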

Test [14] has as its target Hepatocyte nuclear factor 3-beta (Homo sapiens) (UniProt Q9Y261). The experiment in a line: ATG_FoxA2_CIS: Attagene CIS-FACTORIAL HepG2 Assay for human Forkhead box A2 (FOXA2) (AID 2282942). The note with it: HepG2 cis-reporter transcription factor activity, 24 h; actives raise or lower the signal. In outline:
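HepG2 cells transiently transfected with multiple cis-regulated reporter transcription units, dosed for 24 h. Reporter mRNA measured by RT-PCR, 6-FAM labelling, HpaI digestion and capillary electrophoresis; bidirectional fitting against DMSO baseline.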

Test [15] is described as follows: ATG_FoxO_CIS: Attagene CIS-FACTORIAL HepG2 Assay for human Forkhead box O (FoxO) (AID 2282943). The note with it: HepG2 Attagene cis-reporter, FoxO element, mRNA; actives raise or lower the signal. The procedure, abridged: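 HepG2 cells transiently transfected with cis-promoter-driven multiple reporter transcription units; 24 h after chemical dosing, reporter mRNA quantified by RT-PCR, fluorescent primer extension, HpaI digestion and capillary electrophoresis. Bidirectional fitting versus DMSO baseline.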

A short description of test [16]: ATG_GATA_CIS: Attagene CIS-FACTORIAL HepG2 Assay for human GATA Binding Protein (AID 2282944). The note with it: HepG2 GATA cis-element reporter, Attagene multiplex mRNA; actives raise or lower the signal. The procedure, abridged:
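Cells: HepG2, transiently transfected with cis-regulated reporter transcription units. Exposure: 24 h. Detection: RT-PCR plus capillary electrophoresis of FAM-labeled fragments. Analysis: bidirectional, DMSO as baseline.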

Test [17] in a line: ATG_GLI_CIS: Attagene CIS-FACTORIAL HepG2 Assay for human Zinc Finger Protein GLI1 (AID 2282945). The note with it: HepG2, Attagene cis-factorial reporter mRNA, GLI element; actives raise or lower the signal. The procedure, abridged: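 HepG2 cells transiently transfected with cis-promoter multiplexed reporter units report endogenous transcription factor activity. After 24 h chemical exposure, reporter mRNA was quantified by RT-PCR, 6-FAM labelling, HpaI digestion and capillary electrophoresis, with bidirectional fitting against DMSO.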

The nature of test [18]: ATG_GRE_CIS: Attagene CIS-FACTORIAL HepG2 Assay for human Glucocorticoid Response Elements (GRE) (AID 2282947). The note with it: HepG2 GRE cis-reporter, Attagene multiplex mRNA; AC50: actives raise or lower the signal unless noted; outcome: actives raise or lower the signal unless noted. In outline: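 Cells (HepG2) bearing transfected cis-promoter reporter transcription units were treated with chemical for 24 hours. Reporter mRNA was measured via RT-PCR with capillary electrophoresis, and activity was fitted in both directions relative to DMSO.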

Test [19] in a line: ATG_ISRE_CIS: Attagene CIS-FACTORIAL HepG2 Assay for human Interferon Regulatory Factor 1 (IRF1) binding to an Interferon-Stimulated Response Element (ISRE) (AID 2282948). The note with it: HepG2 ISRE cis-reporter (Attagene), mRNA transcription readout; actives raise or lower the signal. In outline:
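Read-out: fluorescent RT-PCR products resolved by capillary electrophoresis, reporting endogenous transcription factor activity via ISRE-driven reporter mRNA in transfected HepG2 cells dosed for 24 h; gain or loss fitted relative to DMSO.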

Test [20] deals with Bile acid receptor (Homo sapiens) (UniProt Q96RI1). The experiment in a line: ATG_IR1_CIS: Attagene CIS-FACTORIAL HepG2 Assay for human Nuclear Receptor Subfamily 1 Group H Member 4 (NR1H4), IR1 submotif (AID 2282946). The note with it: IR1 reporter transcription, actives raise or lower the signal. In outline:
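Readout: reporter transcript levels by RT-PCR with fluorescent capillary electrophoresis, from HepG2 cells transiently transfected with multiplexed cis-regulated reporters and dosed 24 h. Gain- or loss-of-signal fitted versus DMSO negative control.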

The record followed here is PubChem BioAssay (EPA / NIEHS).

Each structure is given as a SMILES string. Active and inactive are the calls of the source. The calls were made as follows: active = hit-call score of the fitted dose curve at least 0.9, where 1 is the maximum; inactive = score below 0.9.

In general, AC50 refers to the concentration at which the activity in the assay is half-maximal.

Aryl hydrocarbon receptor (Homo sapiens), sequence (P35869 whole entry, looked up): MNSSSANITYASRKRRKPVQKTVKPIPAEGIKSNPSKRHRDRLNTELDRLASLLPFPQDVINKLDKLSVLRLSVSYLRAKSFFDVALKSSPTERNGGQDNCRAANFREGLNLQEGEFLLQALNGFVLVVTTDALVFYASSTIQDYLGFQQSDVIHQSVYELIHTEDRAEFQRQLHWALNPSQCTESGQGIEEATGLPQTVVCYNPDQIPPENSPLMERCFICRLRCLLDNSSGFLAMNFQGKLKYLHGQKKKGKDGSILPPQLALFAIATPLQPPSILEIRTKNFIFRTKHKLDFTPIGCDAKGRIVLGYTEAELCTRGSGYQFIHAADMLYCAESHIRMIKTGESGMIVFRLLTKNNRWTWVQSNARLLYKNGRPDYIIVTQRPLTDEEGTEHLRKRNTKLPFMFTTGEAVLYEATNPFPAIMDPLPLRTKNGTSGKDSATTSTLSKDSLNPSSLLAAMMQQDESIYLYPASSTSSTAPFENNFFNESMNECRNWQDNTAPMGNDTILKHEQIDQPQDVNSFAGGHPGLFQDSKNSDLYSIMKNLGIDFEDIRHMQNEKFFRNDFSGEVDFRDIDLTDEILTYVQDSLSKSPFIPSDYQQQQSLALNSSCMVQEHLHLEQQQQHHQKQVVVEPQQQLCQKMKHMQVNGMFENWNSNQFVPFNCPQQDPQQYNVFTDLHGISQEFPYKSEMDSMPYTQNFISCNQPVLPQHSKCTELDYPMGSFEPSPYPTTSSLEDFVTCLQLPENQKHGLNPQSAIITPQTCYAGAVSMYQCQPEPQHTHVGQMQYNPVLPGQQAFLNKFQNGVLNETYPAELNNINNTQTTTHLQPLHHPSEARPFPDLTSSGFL
Hepatocyte nuclear factor 3-beta (Homo sapiens), sequence (Q9Y261 whole entry, looked up): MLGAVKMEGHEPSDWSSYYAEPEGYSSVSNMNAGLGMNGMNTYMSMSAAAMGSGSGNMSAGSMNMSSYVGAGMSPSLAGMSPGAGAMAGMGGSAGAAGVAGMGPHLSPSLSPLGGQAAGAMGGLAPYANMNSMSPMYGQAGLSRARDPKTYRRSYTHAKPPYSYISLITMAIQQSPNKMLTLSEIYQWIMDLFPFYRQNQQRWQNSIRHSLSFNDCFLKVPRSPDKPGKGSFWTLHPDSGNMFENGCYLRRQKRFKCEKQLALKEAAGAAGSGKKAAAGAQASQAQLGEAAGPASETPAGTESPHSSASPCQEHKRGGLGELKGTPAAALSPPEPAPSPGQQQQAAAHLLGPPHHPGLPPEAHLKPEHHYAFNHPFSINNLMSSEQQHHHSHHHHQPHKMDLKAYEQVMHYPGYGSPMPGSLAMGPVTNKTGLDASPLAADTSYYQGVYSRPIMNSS
Retinoic acid receptor alpha (Homo sapiens), sequence (P10276 whole entry, looked up): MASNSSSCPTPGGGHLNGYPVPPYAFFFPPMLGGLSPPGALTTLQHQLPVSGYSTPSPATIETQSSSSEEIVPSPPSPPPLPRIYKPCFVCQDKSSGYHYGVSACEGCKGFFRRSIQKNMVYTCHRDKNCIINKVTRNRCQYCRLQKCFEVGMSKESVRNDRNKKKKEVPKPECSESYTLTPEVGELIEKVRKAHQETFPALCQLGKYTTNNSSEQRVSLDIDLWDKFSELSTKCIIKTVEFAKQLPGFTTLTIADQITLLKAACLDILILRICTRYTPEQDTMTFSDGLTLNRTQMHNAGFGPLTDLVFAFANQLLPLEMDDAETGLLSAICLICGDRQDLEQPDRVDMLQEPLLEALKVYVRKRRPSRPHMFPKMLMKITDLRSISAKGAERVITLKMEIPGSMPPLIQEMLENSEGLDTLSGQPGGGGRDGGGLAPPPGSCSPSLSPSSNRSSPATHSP
Transcription factor E2F1 (Homo sapiens), sequence (Q01094 whole entry, looked up): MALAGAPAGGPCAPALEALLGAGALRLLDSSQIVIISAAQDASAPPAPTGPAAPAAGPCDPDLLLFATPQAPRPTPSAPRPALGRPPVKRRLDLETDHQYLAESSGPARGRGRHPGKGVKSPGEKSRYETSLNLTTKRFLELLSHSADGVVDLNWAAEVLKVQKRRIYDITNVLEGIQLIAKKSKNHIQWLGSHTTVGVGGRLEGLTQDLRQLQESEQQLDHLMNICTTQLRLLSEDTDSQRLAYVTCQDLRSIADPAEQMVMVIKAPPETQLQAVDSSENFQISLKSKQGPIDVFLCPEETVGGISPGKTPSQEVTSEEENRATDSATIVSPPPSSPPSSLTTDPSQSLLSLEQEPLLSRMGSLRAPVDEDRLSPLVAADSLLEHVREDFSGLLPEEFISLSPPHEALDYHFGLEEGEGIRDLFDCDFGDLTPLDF
Bile acid receptor (Homo sapiens), sequence (Q96RI1 whole entry, looked up): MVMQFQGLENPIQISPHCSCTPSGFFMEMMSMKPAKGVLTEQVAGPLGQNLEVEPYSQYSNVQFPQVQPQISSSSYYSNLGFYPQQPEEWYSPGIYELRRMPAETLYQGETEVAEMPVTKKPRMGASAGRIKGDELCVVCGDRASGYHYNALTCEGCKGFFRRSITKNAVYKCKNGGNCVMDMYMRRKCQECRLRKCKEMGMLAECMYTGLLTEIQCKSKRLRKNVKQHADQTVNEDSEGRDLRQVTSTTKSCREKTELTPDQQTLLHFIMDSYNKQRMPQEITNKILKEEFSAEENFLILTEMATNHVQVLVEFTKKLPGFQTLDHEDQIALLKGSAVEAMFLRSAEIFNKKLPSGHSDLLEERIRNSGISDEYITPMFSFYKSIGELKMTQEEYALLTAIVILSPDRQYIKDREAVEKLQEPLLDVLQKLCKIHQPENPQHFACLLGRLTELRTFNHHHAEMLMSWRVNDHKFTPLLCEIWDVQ

`CCCCC(CC)C(=O)OCCOCCOCCOCCOC(=O)C(CC)CCCC` (configuration not stated): the call in test [1], in test [2], in test [3], in test [4], in test [5] and in test [6] was inactive. The result in test [7], in test [8], in [9], in [10], in [11] and in test [12] was inactive. In addition, the outcome in test [13], in test [14], in test [15], in test [16], in test [17] and in test [18] was inactive. Further, the outcome in test [19] was inactive.
Regarding `Cc1cccc2c1ccc1ccccc12`, the result in test [1], in [2], in test [3], in test [4], in [5] and in test [6] was inactive. The compound was classed as inactive in test [7], in [8], in test [9], in test [10], in [11] and in test [13]. Moreover, the call in test [14], in test [15], in [16], in test [17], in [20] and in [19] was inactive. Also, the concentration at half-maximal activity (AC50) in test [12] is 10.2 µM (active).
`O=C1OC(=O)C(F)(F)C1(F)F`: the outcome in test [1], in [2], in test [3], in test [4], in test [5] and in test [6] was inactive. Besides, the result in test [7], in test [8], in [9], in test [10], in test [11] and in [12] was inactive. The call in test [13], in test [14], in [15], in test [16], in test [17] and in test [20] was inactive. Also, the compound was classed as inactive in test [18] and in [19].
In the case of `O=C(NCc1ncc(C(F)(F)F)cc1Cl)c1c(Cl)cccc1Cl`, the AC50 in test [1] is 81.4 µM (active); in test [7] it was 43.1 µM (active). Further, the call in test [2], in test [3], in test [4], in test [5], in [6] and in [8] was inactive. Further, the result in [9], in test [10], in test [11], in test [12], in test [13] and in test [14] was inactive. For the same compound, the compound was classed as inactive in [15], in test [16], in test [17], in test [18] and in [19].
